Compounds with a hit are over-represented: about 21% of the library has one in this group of screens.
Pf growth 48h – P. falciparum growth inhibition at 48 hours (one generation). P. falciparum luciferase growth in erythrocytes, 48 h. Potency, µM (series often up to 28.7 µM), hits mostly inhibitors. hit rate 5.9% among 310,000. AID 504832
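Erythrocytes infected with P. falciparum carrying an integrated firefly luciferase reporter (2% hematocrit, 0.1% parasitemia final) were exposed to compounds in RPMI 1640 with 0.5% Albumax at 37 C, 5% CO2. Growth inhibition was scored as reduced luminescence.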
AMA1-RON2 inh – disrupts binding of P. falciparum AMA1 to RON2. AlphaScreen AMA1-biotinylated RON2 peptide binding. Potency, µM (series often up to 58.2 µM), actives largely listed as inhibitors. hit rate 0.2% among 360,000; also: nearly all actives have a fitted effect of over 45% in size
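AMA1 (3D7) with his tag at 25 nM final met compounds first, then biotinylated RON2 peptide at 25 nM; detection used donor plus acceptor beads, 10 µg/mL apiece, read by AlphaScreen after 30 min at room temperature.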
CHX counter – counter-screen for Shiga toxin inhibitors: cycloheximide protein synthesis inhibition; hit rate 12% among 300,000; AID 2314; max response, %; cell reporter, cycloheximide protein synthesis inhibition counterscreen; in the data active = max response mostly above about 13%, no sharp cut-off; inactive = mostly below about 14%; also: read at 38.3 µM for the half of the compounds with a filed dose
HCV inhibitor – blocks hepatitis C virus; Huh7.5.1 HCVcc-Cre infection, luciferase reporter, 44 h; Potency, µM (doses to about 41.8 µM), most hits filed as inhibitors; hit rate 3.4% among 340,000; AID 651820
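A cell-based infection assay in which seeded cells (1,000 per well) receive test compound after 4 h, are inoculated with HCVcc-Cre at approximately 0.5 moi, and are incubated 44 h before luminescence detection.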
Pf growth 96h – inhibits malaria parasite growth, 96 h. P. falciparum luciferase reporter growth, 96 h. Potency, µM (doses to about 28.7 µM), actives largely listed as inhibitors. hit rate 6.9% among 320,000. AID 504834
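Infected RBCs, 2% Hct / 0.05% parasitemia final; luciferase-reporter P. falciparum; cpd 96 h, 37 C, 5% CO2; luciferase detection reagent; luminescence.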
Shiga inhibitor – inhibitors of Shiga toxin in Vero cells. AID 2315. inhibition, % at 38.7 µM. hit rate 9.2% among 290,000. Vero cells, Shiga toxin protein synthesis inhibition reporter; in the data active = inhibition mostly above about 28%, no sharp cut-off; inactive = mostly below about 43%
Each line names hits and unclear results; the compound was inactive in the other large screens. Unless noted, calls follow the shape of the dose curve; as a rule, active = well fitted curve in the direction sought with a large enough effect; inconclusive = small, poorly fitted or top-dose-only effect, or another doubt; inactive = no such curve, though single readings can be large; an effect the other way counts as inactive or inconclusive.

COc1ccc(CCNC(=O)CSc2nnc(-c3ccc(F)cc3)c3ccccc23)cc1OC	Pf growth 48h 9.3µM, Pf growth 96h 5.2µM
Cc1ccccc1N1CCN(C2CCCN(C(=O)c3cn4cccc(C)c4n3)C2)CC1 (centres undefined)	Pf growth 48h inconclusive, HCV inhibitor 11µM, Pf growth 96h inconclusive
O=c1[nH]c(C2CCN(S(=O)(=O)c3ccccc3)CC2)nc2c1nnn2Cc1c(F)cccc1Cl	Pf growth 48h inconclusive, HCV inhibitor inconclusive, Pf growth 96h 5.2µM
CCOc1cc(CNc2cccc3[nH]c(C)nc23)ccc1OC	Pf growth 48h 11.7µM, HCV inhibitor inconclusive
COc1ccc(NC(=O)C2(C)CCCN(C(C)C)C2)cc1F (centres undefined)	none (no result: Pf growth 48h, CHX counter, HCV inhibitor, Pf growth 96h, Shiga inhibitor)
Cc1cc(C)c(C#N)c(SCc2ccccc2C)n1	HCV inhibitor inconclusive, Pf growth 96h inconclusive
CCOC(=O)c1cnc2nc(C)nn2c1N	none
Cc1ccc(OCC(=O)Nc2ccc(N3CCN(C(=O)c4ccco4)CC3)cc2)cc1	Pf growth 48h inconclusive, HCV inhibitor inconclusive, Pf growth 96h 5.2µM
Fc1ccc2nc(Nc3nc4cc5c(cc4s3)OCCO5)sc2c1	CHX counter 62, HCV inhibitor inconclusive, Shiga inhibitor 25
COc1ccc(C(=O)C(=O)N2CCC(c3ccccc3)CC2)cn1	none (no result: Pf growth 48h, CHX counter, HCV inhibitor, Pf growth 96h, Shiga inhibitor)
COc1ccc(C(=O)N/N=C/c2cccc3cccnc23)cc1	Pf growth 48h inconclusive, AMA1-RON2 inh inconclusive
C=CCNC(=O)c1ccc(-c2cccc([N+](=O)[O-])c2)o1	CHX counter 37, Shiga inhibitor 69
COc1ccccc1NC(=O)CSC1=NC(=O)C(Cc2ccccc2)C(=O)N1 (centres undefined)	Pf growth 96h inconclusive
Cc1ccc(S(=O)(=O)Oc2ccccc2C=C2C(=O)N(C)C(=O)N(C)C2=O)cc1	Pf growth 96h 11.7µM
O=C(COc1ccccc1)N1CCCC1	Pf growth 96h inconclusive
O=C(CSc1nnc(-c2ccncc2)s1)Nc1ccc(Cl)c(C(=O)O)c1	none
Cn1ncc(Cl)c1C(=O)N/N=C/c1cc2c(cc1[N+](=O)[O-])OCO2	Pf growth 96h inconclusive
O=C1CC(N2CCN(Cc3ccc4c(c3)OCO4)CC2)C(=O)N1Cc1ccc(N2CCCC2=O)cc1 (centres undefined)	Pf growth 48h inconclusive, Pf growth 96h 9.3µM
O=C(CCN1CCCC1=O)NC1CCCc2c1cnn2-c1ccc(F)cc1F (centres undefined)	CHX counter 15
c1ccc(-c2ccc(-c3nc(-c4cccnc4)no3)cc2)cc1	CHX counter 33, HCV inhibitor inconclusive (no result: Pf growth 48h)
COCc1cc(=O)[nH]c(Nc2nc3ccccc3o2)n1	Pf growth 48h inconclusive, CHX counter 61, Shiga inhibitor 65
CC(C)CNC(=O)c1oc2ccccc2c1COc1ccccc1	Pf growth 48h 12µM, Pf growth 96h 10µM
Cc1noc(C)c1-c1ccc2ncnc(NC(C)c3ccccc3)c2c1 (centres undefined)	none (no result: Pf growth 48h, AMA1-RON2 inh, HCV inhibitor, Pf growth 96h)
CC[C@@]12C(=O)N(c3ccc(C)cc3)C(=O)N1[C@H](c1cccc(C)c1)[C@@H]1C(=O)N(Cc3ccccc3)C(=O)[C@@H]12	Pf growth 48h inconclusive, Pf growth 96h inconclusive (no result: CHX counter, Shiga inhibitor)
O=C(COC(=O)CSc1ccc(Cl)cc1)NCCc1ccccc1	none (no result: CHX counter, Shiga inhibitor)
Cc1ccc(C(=O)Nc2ccc3c(c2)C(=O)NC3=O)cc1	CHX counter 14
c1ccc(COc2ccc(OCCOCCn3cncn3)cc2)cc1	CHX counter 57, Shiga inhibitor 80 (no result: Pf growth 96h)
Cc1cccc(-c2cc3nc4c(c(N5CCC6(CC5)OCCO6)n3n2)CCCC4)c1	HCV inhibitor 10µM (no result: Pf growth 48h, CHX counter, Pf growth 96h, Shiga inhibitor)
CC(Oc1ccc(F)cc1)C(=O)Nc1ccccc1N1CCCCC1 (centres undefined)	Pf growth 48h inconclusive, Pf growth 96h 12µM (no result: HCV inhibitor)
CC(=O)c1c(C)nc(-c2ccccc2)nc1NC(=O)Cc1ccccc1	none
CS(=O)(=O)c1ccc2nc(NC(=O)Nc3ccc(Cl)cc3)sc2c1	Pf growth 48h inconclusive, Pf growth 96h 1.17µM
